This is a sample that favours compounds with a hit; in the whole collection about 3.5% have one here.
MITF inh = human MITF inhibition, primary screen. O75030. AlphaScreen MITF homodimerization, bead proximity signal. inhibition, % at 2.6 µM. 0.91% of 650,000 active. AID 1259374; in the data active means inhibition above about 50%;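 further: 0% = vehicle wells with protein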
Target sequence (O75030 whole entry, looked up): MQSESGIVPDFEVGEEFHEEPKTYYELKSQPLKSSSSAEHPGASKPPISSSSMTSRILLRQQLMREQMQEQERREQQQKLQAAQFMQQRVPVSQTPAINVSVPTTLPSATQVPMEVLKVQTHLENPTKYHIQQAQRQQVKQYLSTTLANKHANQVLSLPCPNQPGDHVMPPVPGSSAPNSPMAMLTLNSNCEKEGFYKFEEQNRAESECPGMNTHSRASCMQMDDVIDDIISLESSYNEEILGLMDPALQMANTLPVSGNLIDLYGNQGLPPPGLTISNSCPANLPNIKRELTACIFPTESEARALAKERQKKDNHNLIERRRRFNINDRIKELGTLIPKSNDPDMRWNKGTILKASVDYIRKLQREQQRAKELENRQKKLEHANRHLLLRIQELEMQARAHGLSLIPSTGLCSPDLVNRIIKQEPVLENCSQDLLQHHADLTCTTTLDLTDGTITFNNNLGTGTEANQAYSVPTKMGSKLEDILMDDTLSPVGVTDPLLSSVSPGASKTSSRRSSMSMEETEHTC
FBW7 activator = human FBW7 E3 ligase activation, primary screen; 0.13% of 650,000 active; normalized activity (activation), % at 26.1 µM; AID 1259310; AlphaScreen FBW7–phospho-cyclin E peptide binding, activator screen; in the data active means normalized activity above about 1.9%;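 further: purified mutant Fbw7 with reduced substrate affinity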
TEAD-YAP inh = TEAD-YAP interaction inhibition. HEK-TIYL cells, TEAD-Gal4/YAP UAS-luciferase luminescence. inhibition, % at 9.12 µM. 1.4% of 640,000 active; in the data active means inhibition above about 32%;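 further: 0% = median of test compound wells and 100% = reference inhibitor wells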
GPR151 ag = human GPR151 activation; PathHunter beta-arrestin GPR151 cells, luminescence; Q8TDV0; activation, % at 11.2 µM; AID 1508602; 1% of 650,000 active; in the data active means activation above about 4.9%;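 further: 0% = median of compound wells and 100% = cells with positive control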
* hit, by the source's call; . = no result given; ! = not active in a repeat.

SMILES	MITF inh	FBW7 activator	TEAD-YAP inh	GPR151 ag
CCOC(=O)c1c(C)oc2cc(C)c(NS(=O)(=O)c3cccs3)cc12	5	0	46*	1
COc1cc(N2CCOCC2)ccc1Nc1cc(Nc2ccccc2C(N)=O)c(C(F)F)cn1	-5	0	-11	0
CCN1CCN(C2=CC(=[N+]3CCCC3)CC(C)(C)C2)CC1	-8	0	6	2
CCCCSc1nnc2c(n1)OC(c1cccc(C)n1)Nc1ccc(Br)cc1-2 (stereo not given)	13	0	3	2
COC(=O)Nc1nc2ccc(S(=O)c3ccccc3)cc2[nH]1 (stereo not given)	8	0	.	1
O=C(Cc1csc(-n2cccc2)n1)N1CCN(c2ncccn2)CC1	0	0	-1	1
COc1ccc(CCNc2ncnc3ccccc23)cc1OC	-1	0	63*	2
CC(=O)c1cccc(-c2nc(NCCO)c3ncn(-c4ccsc4)c3n2)c1	19	0	49*	-2
Cc1c(C(=O)N2CCN(c3ccc([N+](=O)[O-])cc3)CC2)sc2ncnc(N3CCOCC3)c12	-9	0	7	-1
COc1ccc(C(=O)Nn2c(SCc3c(F)cccc3Cl)nc3ccccc3c2=O)cc1	-12	0	79*	2
COc1ccc(C2=NS(=O)(=O)N(C)C(C(=O)Nc3ccc(F)cc3F)=C2)cc1OC	-3	0	23	0
CCOC(=O)c1c(NC(=O)c2ccc([N+](=O)[O-])cc2)sc(C(N)=O)c1C	10	0	1	0
CC(=O)c1c(-c2ccccc2)[nH]c2ccccc12	5	0	46*	4
NS(=O)(=O)c1ccc(CCNC(=O)CCCn2c(SCC(=O)Nc3ccc(F)cc3)nc3ccsc3c2=O)cc1	-12	0	-2	0
Cn1c(CN2CC(c3ccccc3)CC2=O)n[nH]c1=S (stereo not given)	15	0	-3	-1
Cc1ccc2c(c1)c(=O)c1ccccc1n2CC(=O)Nc1ccc(Oc2ccccc2)cc1	-1	0	1	-1
O=C(/C=C/c1ccc(F)cc1)Nc1ccc(S(=O)(=O)Nc2cnc3ccccc3n2)cc1	4	0	4	-1
CCCCCCCCCCCCCCCCCC(=O)OCC	-13	.	.	0
Cc1ccc(N2C(=O)C(C(C)C)NC2=S)cc1 (stereo not given)	23	0	-3	-1
Cc1cc2nc3c(nc2cc1C)-c1ccccc1C3=O	2	0	33*	-1
CCOC(=O)c1[nH]c(C)c(C(=O)Nc2ccccc2)c1C	3	0	-14	0
COCCNCCOc1ccccc1OC	12	0	5	0
C1=CC2CC1CC2CN1CCN(C2CCCCC2)CC1 (stereo not given)	48	0	7	0
CCC(C)NC(=O)CN(c1ccc(C)cc1)S(=O)(=O)c1ccc(OC)cc1 (stereo not given)	-2	0	1	-1
CCn1ccc(C(=O)N2CCC(Oc3nc4c(F)cc(F)cc4s3)CC2)n1	7	2.4*	0	0
SMILES	MITF inh	FBW7 activator	TEAD-YAP inh	GPR151 ag
COc1ccc(-n2ncc3c(N4CCCCC4)ncnc32)cc1	12	0	91*	-8
COc1cc(OC)c(C2C(C(=O)OC3CCCC3)=C(C)NC3=C2C(=O)CC(c2cccs2)C3)cc1OC (stereo not given)	6	0	-16	0
CC(C)(C)NC(=O)/C=C/c1cccc([N+](=O)[O-])c1	-24	0	-18	0
O=c1[nH]cccc1-c1nc2ccc(Cl)cc2s1	-4	0	78*	-2
O=C(Nc1ccc(-c2nc3ccccc3s2)cc1)C1CC1	14	0	79*	-3
CCNc1nc(NC(C)(C)C)nc(SC(C(C)=O)C(C)=O)n1	3	0	42*	2
CCOC(=O)C1CCN(C(=O)c2ccc(N3CC4CC(C3)c3cccc(=O)n3C4)c(NC(=O)c3ccc(F)cc3)c2)CC1 (stereo not given)	-1	0	6	0
Cc1ccc[n+](C(C)C(=O)c2ccccc2)c1 (stereo not given)	10	0	1	0
O=C(N/N=C/c1cccc([N+](=O)[O-])c1O)c1cccc([N+](=O)[O-])c1	53*	-1	8	0
CSc1ccc(CN2CCC(O)CC2)cc1	9	0	0	0
COC(=O)C1=C(C)NC(=O)NC1c1cn(-c2ccccc2)nc1-c1ccc(OC)cc1 (stereo not given)	9	0	3	1
COc1ccc(C2Oc3ccccc3C3=C2C(c2cccs2)n2ncnc2N3)cc1 (stereo not given)	2	0	38*	2
O=C1CCCC2=C1C(c1cccc(Cl)c1)Nc1ccc(C(=O)c3ccccc3)cc1N2 (stereo not given)	4	0	70*	0

Screens deposited in PubChem by The Scripps Research Institute Molecular Screening Center.
